Measured values from the supplement of paper PMC6555819.

What was measured:
Experiment in all cases: PBM binding z-score (relative to random genomic background probes); higher = stronger binding; sequences stand for … in GC…GCGATTGACAGCGTAGAATGAAGG
[1] = tested on: FXR:RXRa (NR concentration 270 nM, RXRa partner concentration 90 nM)
Outline: (§1)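 Binding buffer was PBS pH 7.4 with 2% milk, 0.02% Triton X-100, 1 mM DTT, 0.2 mg/mL BSA and 0.4 mg/ml salmon testes DNA. In it, ligand-free nuclear receptor dimers were incubated 1 h on custom Agilent 4×180K protein-binding microarrays carrying double-stranded probes. Antibodies against each partner (one per run) detected binding, and z-scores were calculated against random background probes after regression normalization of scanned fluorescence.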

[2] = tested on: LXRa:RXRa (NR concentration 270 nM, RXRa partner concentration 90 nM)
Outline: as §1

[3] = tested on: LXRa homodimer (NR concentration 270 nM)
Outline: as §1

[4] = tested on: LXRb:RXRa (NR concentration 270 nM, RXRa partner concentration 90 nM)
Outline: as §1

[5] = tested on: LXRb homodimer (NR concentration 270 nM)
Outline: as §1

[6] = tested on: PPARa:RXRa (NR concentration 270 nM, RXRa partner concentration 90 nM)
Outline: as §1

[7] = tested on: PPARg:RXRa (NR concentration 180 nM, RXRa partner concentration 90 nM)
Outline: as §1

[8] = tested on: PPARg:RXRa 270nM:90nM, anti-RXR (NR concentration 270 nM, RXRa partner concentration 90 nM)
Outline: as §1

[9] = tested on: PPARg:RXRa 30nM:10nM, anti-RXR (NR concentration 30 nM, RXRa partner concentration 10 nM)
Outline: as §1

[10] = tested on: PPARg:RXRa 90nM:30nM, anti-RXR (NR concentration 90 nM, RXRa partner concentration 30 nM)
Outline: as §1

[11] = tested on: PPARg:RXRa DBDmut IVT, anti-RXR (DBD mutation: RXRa K156A/R161A, NR concentration 270 nM, RXRa partner concentration 90 nM)
Outline: as §1

[12] = tested on: PPARg:RXRa IVT, anti-PPARg (NR concentration 270 nM, RXRa partner concentration 90 nM)
Outline: as §1

[13] = tested on: PPARg DBDmut:RXRa IVT, anti-PPARg (DBD mutation: PPARg1 K132A/R137A, NR concentration 270 nM, RXRa partner concentration 90 nM)
Outline: as §1

[14] = tested on: PPARg DBDmut IVT, anti-PPARg (DBD mutation: PPARg1 K132A/R137A, NR concentration 270 nM)
Outline: as §1

[15] = tested on: PPARg homodimer (NR concentration 180 nM)
Outline: as §1

[16] = tested on: PXR:RXRa (NR concentration 270 nM, RXRa partner concentration 90 nM)
Outline: as §1

[17] = tested on: PXR homodimer (NR concentration 270 nM)
Outline: as §1

[18] = tested on: RARa:RXR (NR concentration 270 nM, RXRa partner concentration 90 nM)
Outline: as §1

[19] = tested on: RARa homodimer (NR concentration 270 nM)
Outline: as §1

[20] = tested on: RARb:RXRa (NR concentration 270 nM, RXRa partner concentration 90 nM)
Outline: as §1

Sequence | PBM binding z-score [1] | PBM binding z-score [2] | PBM binding z-score [3] | PBM binding z-score [4] | PBM binding z-score [5] | PBM binding z-score [6] | PBM binding z-score [7] | PBM binding z-score [8] | PBM binding z-score [9] | PBM binding z-score [10] | PBM binding z-score [11] | PBM binding z-score [12] | PBM binding z-score [13] | PBM binding z-score [14] | PBM binding z-score [15] | PBM binding z-score [16] | PBM binding z-score [17] | PBM binding z-score [18] | PBM binding z-score [19] | PBM binding z-score [20]
ACTAGCAGGCCAAGGGTCCCTCAAGATTAGTCCG | -0.253 | -0.502 | -0.631 | -0.64 | -1.13 | 1.09 | 2.3 | 4.09 | 1.73 | 3.84 | 0.0687 | 0.882 | -0.919 | -0.963 | -0.0936 | -0.598 | -0.427 | -0.327 | -1.05 | 0.381
CGTACGAGGGCATGAGTTGATAGCAAATGCCGAT | 0.342 | 0.419 | -0.557 | 0.284 | -0.608 | 1.23 | 1.11 | 1.07 | 0.157 | 0.878 | 1.2 | 1.22 | -0.964 | -0.327 | 0.331 | 0.557 | 0.0171 | 0.533 | -0.662 | 2.01
CAAACTAGGTCAAGAGGGCAAAGTCCGCTTCCCG | 4.55 | 4 | 1.14 | 2.47 | 0.164 | 5.21 | 8.68 | 7.36 | 5.56 | 7.15 | 8.35 | 8.37 | 4.28 | 1.48 | 3.42 | 2.98 | 0.703 | 3.96 | 1.19 | 4.53
CGTCCATGGTCATAGGAGGTCAGTGAAGACAGAT | 1.81 | 3.6 | 1.31 | 2.3 | -0.0706 | 2.59 | 0.994 | 1.19 | -0.128 | 0.421 | 0.484 | 2.01 | -0.127 | -0.368 | 2.09 | 3.77 | 0.616 | 2.79 | 0.333 | 2.91
GCATATAGGCAATACAAGGTGAAAGTCCGATTGT | 0.177 | 0.0524 | -0.175 | 0.343 | -0.636 | 1.12 | 0.804 | 0.669 | 0.415 | 0.712 | 1.94 | 1.46 | 0.326 | -0.0602 | -0.222 | 0.231 | 0.012 | 0.876 | -0.301 | 0.172
TGTCAAAGTTCAAAGGTAACGTGAGTATCCACAC | 6.92 | 6.79 | 4.59 | 4.91 | 1.54 | 5.99 | 8.97 | 7.93 | 6.04 | 7.73 | 0.486 | 4.72 | 1.71 | 2.12 | 3.33 | 5.78 | 3.67 | 6.92 | 0.948 | 5.15
CCTAGCAGGCCAGTGTCACTCAAGCATTTCGCTT | -0.361 | -0.253 | -0.614 | -0.187 | -0.597 | -0.0659 | -0.338 | -0.0615 | -0.773 | -0.752 | 1.35 | 0.117 | -1.21 | -1.52 | -0.723 | -0.407 | -0.826 | -0.184 | -0.658 | 0.286
